{"source": "the supplement of paper PMC10933113", "note": "Where a name gives a salt, the structure may show the parent alone. ± gives the uncertainty stated by the source.", "data": [{"test_system": "THP-1", "assay": "CD86 surface expression induction over DMSO control (% over DMSO); higher = stronger dendritic cell activation", "conditions": "exposure time: 24 h", "procedure": "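hCLAT-like CD54 and CD86 surface expression on THP1 cells after 24 h exposure at a single concentration (highest non-cytotoxic concentration, or 100-200 µM if not cytotoxic). Flow cytometry (iQue) was run on 5,000 live cells.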", "values": [{"smiles": "O=c1[nH]sc2cc(Cl)ccc12", "note": "[Ticlatone] (10 µM)", "CD86 surface expression induction": "-7.52 ± 22"}, {"smiles": "Nc1ccc(Nc2ccccc2)cc1", "note": "[N-Phenyl-1,4-benzenediamine] (200 µM)", "CD86 surface expression induction": "44.2 ± 39"}, {"smiles": "NC(=O)n1c(O)c(C(=O)c2cccs2)c2cc(Cl)ccc21", "note": "[Tenidap*] (200 µM)", "CD86 surface expression induction": "98.4 ± 52"}, {"smiles": "C=CC(=O)OCCCCCCOC(=O)C=C", "note": "[1,6-Hexanediol diacrylate] (100 µM)", "CD86 surface expression induction": "24.1 ± 16"}, {"smiles": "COc1ccc2cc(CCC(C)=O)ccc2c1", "note": "[Nabumetone] (100 µM)", "CD86 surface expression induction": "-3.23 ± 4.6"}, {"smiles": "Cc1c(C)n(Cc2ccccc2)c2ccc(C(=O)OCCN(C)C)cc12", "note": "[Indocate] (200 µM)", "CD86 surface expression induction": "67.3 ± 61"}, {"smiles": "CCc1oc2ccccc2c1C(=O)c1cc(I)c(O)c(I)c1", "note": "[Benziodarone] (100 µM)", "CD86 surface expression induction": "7.99 ± 3.4"}, {"smiles": "COc1ccc(C(=O)c2ccc(C)cc2)c(O)c1", "note": "[Mexenone] (300 µM)", "CD86 surface expression induction": "18.8 ± 32"}, {"smiles": "COc1cc(C(C)(C)C)c(O)c(C(C)(C)C)c1", "note": "[2,6-Di-tert-butyl-4-methoxyphenol] (200 µM)", "CD86 surface expression induction": "18.9 ± 43"}, {"smiles": "O=c1cc(-c2ccccc2)oc2cc(O)cc(O)c12", "note": "[Chrysin] (100 µM)", "CD86 surface expression induction": "38.2 ± 51"}, {"smiles": "C=CCOC(Cn1ccnc1)c1ccc(Cl)cc1Cl", "note": "(stereo not given) [Imazalil sulfate] (100 µM)", "CD86 surface expression induction": "16.4 ± 4.3"}, {"smiles": "CCCCOCCOCCOCCO", "note": "[2-[2-(2-Butoxyethoxy)ethoxy]ethanol] (115 µM)", "CD86 surface expression induction": "12.7 ± 12"}, {"smiles": "O=C(O)c1cccnc1Nc1cccc(C(F)(F)F)c1", "note": "[Niflumic acid] (100 µM)", "CD86 surface expression induction": "-3.19 ± 1.6"}, {"smiles": "CC1=C(/C=C/C(C)=C\\C=C\\C(C)=C\\C(=O)O)C(C)(C)CCC1", "note": "[9-cis Retinoic acid] (100 µM)", "CD86 surface expression induction": "5.14 ± 16"}, {"smiles": "CCCCCCCCCCCCN(CCO)CCO", "note": "[Lauryldiethanolamine] (10 µM)", "CD86 surface expression induction": "-16.1 ± 0.72"}, {"smiles": "O=C(Nc1ncc([N+](=O)[O-])s1)c1cccs1", "note": "[Tenonitrozole] (10 µM)", "CD86 surface expression induction": "-9.19 ± 11"}, {"smiles": "O=C(NS(=O)(=O)/C=C/c1cccs1)c1ccc(F)cc1Br", "note": "(200 µM)", "CD86 surface expression induction": "-2.46 ± 4"}, {"smiles": "CC(C)c1ccc2oc3nc(N)c(C(=O)O)cc3c(=O)c2c1", "note": "[Amlexanox] (100 µM)", "CD86 surface expression induction": "8.56 ± 19"}, {"smiles": "Cn1sccc1=O", "note": "[2-Methyl-4-isothiazolin-3-one hydrochloride] (10 µM)", "CD86 surface expression induction": "-16.2 ± 4.7"}, {"smiles": "Oc1ccc2ccccc2c1N=Nc1ccccc1", "note": "[C.I. Solvent Yellow 14] (200 µM)", "CD86 surface expression induction": "3.18 ± 3.5"}, {"smiles": "O=C1c2cccc(O)c2C(=O)c2c(O)cc(CO)cc21", "note": "[Aloe-emodin] (100 µM)", "CD86 surface expression induction": "4.61 ± 9.4"}, {"smiles": "CCCOc1ccc2[nH]c(NC(=O)OC)nc2c1", "note": "[Oxibendazole] (100 µM)", "CD86 surface expression induction": "-3.54 ± 40"}, {"smiles": "CC1=C(/C=C/C(C)=C/C=C/C(C)=C/C=O)C(C)(C)CCC1", "note": "[13-cis-Retinal (Vitamin A aldehyde)] (100 µM)", "CD86 surface expression induction": "64.3 ± 98"}, {"smiles": "CC(C)NC(=O)c1ccc(C=O)cc1", "note": "[N-isopropyl-4-formylbenzamide] (100 µM)", "CD86 surface expression induction": "-3.04 ± 5.2"}, {"smiles": "CC(C)(C)c1cc(O)ccc1O", "note": "[tert-Butylhydroquinone] (100 µM)", "CD86 surface expression induction": "66.8 ± 57"}, {"smiles": "CC(C)(C)c1ccc(S)cc1", "note": "[4-tert-Butylbenzenethiol] (200 µM)", "CD86 surface expression induction": "12.9 ± 21"}, {"smiles": "CCC1OCC(COc2ccc(Oc3ccccc3)cc2)O1", "note": "(stereo not given) [Diofenolan] (10 µM)", "CD86 surface expression induction": "-18.9 ± 5.4"}, {"smiles": "C#CCN(C)CCCOc1ccc(Cl)cc1Cl", "note": "[Clorgyline hydrochloride] (100 µM)", "CD86 surface expression induction": "-4.71 ± 3.7"}, {"smiles": "Oc1c(Br)cc(Br)c2cccnc12", "note": "[Broxyquinoline] (100 µM)", "CD86 surface expression induction": "57.8 ± 75"}, {"smiles": "O=C(O)c1cc(O)c2ccccc2c1O", "note": "[1,4-dihydroxy-2-naphthoic acid*] (10 µM)", "CD86 surface expression induction": "290 ± 51"}, {"smiles": "CCCCc1ccc2[nH]c(NC(=O)OC)nc2c1", "note": "[Parbendazole*] (200 µM)", "CD86 surface expression induction": "65.8 ± 110"}, {"smiles": "CC(=O)C1(C)CC2=C(CCCC2(C)C)CC1C", "note": "(stereo not given) (100 µM)", "CD86 surface expression induction": "9.62 ± 13"}, {"smiles": "COc1cc(/C=C2\\CCC/C(=C\\c3ccc(O)c(OC)c3)C2=O)ccc1O", "note": "[Cyclovalone] (10 µM)", "CD86 surface expression induction": "-7.37 ± 5.9"}, {"smiles": "O=C(O)Cc1cc(I)c(Oc2cc(I)c(O)c(I)c2)c(I)c1", "note": "[Tetrac] (100 µM)", "CD86 surface expression induction": "12.3 ± 2"}, {"smiles": "CC(O)C#CC(C)O", "note": "(stereo not given) [Hex-3-yne-2,5-diol] (10 µM)", "CD86 surface expression induction": "0.05 ± 2.9"}, {"smiles": "CC(C)c1ccc2cc(C(C)C)ccc2c1", "note": "[2,6-Diisopropylnaphthalene] (200 µM)", "CD86 surface expression induction": "18.9 ± 22"}, {"smiles": "O=C(Nc1ccccc1)c1cc([N+](=O)[O-])ccc1Cl", "note": "[2-Chloro-5-nitro-N-phenylbenzamide] (200 µM)", "CD86 surface expression induction": "31.1 ± 7.1"}, {"smiles": "CCCCCCCCCCCCOCCO", "note": "[2-(Dodecyloxy)ethanol] (200 µM)", "CD86 surface expression induction": "57 ± 59"}, {"smiles": "Clc1ccc2c(c1)Nc1ccccc1S2", "note": "[2-Chlorophenothiazine] (100 µM)", "CD86 surface expression induction": "-11 ± 14"}, {"smiles": "C=CC(=O)OCCn1c(=O)n(CCOC(=O)C=C)c(=O)n(CCOC(=O)C=C)c1=O", "note": "(10 µM)", "CD86 surface expression induction": "14.2 ± 10"}]}]}
